# Shiga toxin inh: A qHTS for Small Molecule Inhibitors of Shiga Toxin; Vero cells, Shiga toxin protein synthesis inhibition reporter; inhibition, % at 38.7 µM; actives 9.2% (n = 290,000); AID 2315, 2010; in the data active = inhibition mostly above about 28%, no sharp cut-off; inactive = mostly below about 43%; note: 0% is about no effect
# AMA1-RON2 inh: qHTS for Inhibitors of AMA1-RON; Towards Development of Antimalarial Drug Lead: Primary Screen. Plasmodium falciparum AMA1 (3D7) - RON2 peptide interaction. AlphaScreen AMA1-biotinylated RON2 peptide binding. Potency, µM (doses to about 58.2 µM), for inactives: at the top dose activity change, negative = inhibition, most hits filed as inhibitors. actives 0.2% (n = 360,000); active = well fitted inhibition curve with a large enough effect; inconclusive = small, poorly fitted or top-dose-only effect; inactive = no such curve, though single readings can be large or run the other way;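 note: potency is the fitted concentration of half-maximal effect; 0% = vehicle wells and -100% = peptide control; nearly all actives have a fitted effect of over 45% in size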
#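 AMA1 (3D7) with his tag at 25 nM final met compounds first, then biotinylated RON2 peptide at 25 nM; detection used donor plus acceptor beads, 10 µg/mL apiece, read by AlphaScreen after 30 min at room temperature.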
# LASV entry inh: qHTS for Inhibitors of binding or entry into cells for Lassa Virus. Potency, µM (titrated, usually from 37.9 µM), for the others: at the highest dose activity change, negative = inhibition, usual class: inhibitors. Lassa virus pseudotype entry inhibition, cell reporter. actives 1.2% (n = 300,000); calls by dose curve; tested in HEK293 cells; note: potency is the fitted concentration of half-maximal effect; % is set by controls: 0 for no effect and ±100 for the full control effect; nearly all actives have a fitted effect of over 50% in size
# CHX counter: Cycloheximide Counterscreen for Small Molecule Inhibitors of Shiga Toxin; cell reporter, cycloheximide protein synthesis inhibition counterscreen; max response, %; actives 12% (n = 300,000); AID 2314, 2010; in the data active = max response mostly above about 13%, no sharp cut-off; inactive = mostly below about 14%; note: read at 38.3 µM for the half of the compounds with a filed dose; 0% is about no effect
# MARV entry inh: qHTS for inhibitors of binding or entry into cells for Marburg Virus; Marburg virus pseudotyped entry inhibition, cell reporter; Potency, µM (titrated, usually from 37.8 µM), without a hit: at the highest dose activity change, negative = inhibition, most hits filed as inhibitors; actives 1.8% (n = 300,000); AID 540276, 2011; calls by dose curve; tested in HEK293 cells; note: potency is the fitted concentration of half-maximal effect; % is set by controls: 0 for no effect and ±100 for the full control effect
# An asterisk follows results filed as active; ? = inconclusive; . = no result given; + = active, no number; [ ] = another dose, or the depositor's remark. The sample as a whole holds a higher share of hits than the screen did.
SMILES,Shiga toxin inh,AMA1-RON2 inh,LASV entry inh,CHX counter,MARV entry inh
Cc1c(/C(O)=C2\C(=O)C(=O)N(CCN3CCOCC3)[C@H]2c2cccnc2)cnn1-c1ccccc1,.,.,.,.,0.0%
CC[n+]1c(C)cc2c(sc3ccccc32)c1C,2.5,-6.4%,.,1.2,.
COc1ccc(-c2cn3ccccc3n2)cc1[N+](=O)[O-],96.4*,-11.0%,?,66.6*,?
CCOc1ccc(CCNC(=O)CSCc2nc(-c3cccc(C)c3)oc2C)cc1OCC,.,.,-19.3%[46.1 µM],.,?
Cc1csc(N/N=C\c2cccnc2)n1,90.8*,26.6%,5.0%,58.4*,22.2%[46.1 µM]
Cc1cccnc1NC(=O)Nc1cccs1,35.3,0.0%,21.8%,23.8,10.2%
Cc1cccc(NC(=O)Nc2cccs2)c1C,.,.,.,.,-0.1%[46.1 µM]
O=C(NC1CCc2ccccc21)c1cc(COc2c(F)cccc2F)on1 (stereo not given),37.0,-0.6%,.,21.0*,.
CC(Cc1ccccc1)NC(=S)CN1CCCC1=S (stereo not given),-6.1,0.2%,13.0%,8.2,?
CCN(CC)/N=N/C1=C2C(C)=CC(C)=NC2N=N1 (stereo not given),.,.,.,.,10.5%
COc1cc(C(=O)Nc2ccc3nc4n(c(=O)c3c2)CCCC4)ccc1Br,-3.7,7.0%,.,17.8,.
Cc1cccc(C(=O)NNC(=O)c2ccc(-c3ccccc3)cc2)c1,-8.5,11.4%,-15.1%,-0.6,-28.2%
C/C(N)=C(/C#N)C(=O)COC(=O)c1ccccc1O,+,-18.3%,?,24.0*,-14.0%
CC1(C)Cc2c(sc3nc(N/N=C/c4ccccc4)[nH]c(=O)c23)CO1,23.3,5.1%,-0.8%,3.7,?
C/C(=N\NC(=O)c1ccccn1)C12CC3CC(CC(C3)C1)C2,53.7*,39.8%,5.2%,31.2*,6.3%
Cn1c(=O)c2c(ncn2CC(=O)Nc2cc(Cl)c(Cl)cc2Cl)n(C)c1=O,-12.1,.,.,8.3,5.2%
CC(C)(C)c1cc(C(=O)N2CCc3ccccc32)ccn1,40.0*,10.7%,-0.1%,8.8,?
CSc1ccccc1OCc1cc(C(=O)NCC(C)Oc2cccnc2)no1 (stereo not given),.,-4.3%,.,.,.
Fc1ccccc1C1CCN(Cc2nc(CC3CC3)no2)C1 (stereo not given),75.1*,-14.5%,12.9%[46.1 µM],27.6*,?
O=[N+]([O-])/C=C/c1cn(Cc2ccccc2)c2ccccc12,-16.6,-16.8%,-29.8%,-9.6,?
Cc1ccc(S(=O)(=O)CC(=O)c2ccccc2)cc1,64.8,-1.8%,-13.5%,21.0,21.9%
CC1(C(=O)NCCN2CCOCC2)C=CCN1C(=O)c1ccccc1 (stereo not given),40.7*,-3.6%,-0.5%,26.4*,1.1%
COc1ccc(C(=O)/C=C/c2ccc(OC)c(O)c2)c(F)c1,61.4*,0.6%,-26.5%,67.8*,?
Cc1ccc(-c2nc(CCNC(=O)C(=O)Nc3ccc(C)c(Cl)c3)cs2)cc1,.,.,9.6%[46.1 µM],.,.
O=C(N/N=C\c1ccc(Cl)cc1)c1sccc1-n1cccc1,70.3*,5.6%,-9.5%,32.5*,?
SMILES,Shiga toxin inh,AMA1-RON2 inh,LASV entry inh,CHX counter,MARV entry inh
CC(=O)c1ccc(NC(=O)COC(=O)c2ccc(F)cc2F)cc1,32.3,-0.7%,7.5%,12.7*,21.2%[46.1 µM]
O=C(COc1ccccc1)OCC(=O)N1CCCc2ccccc21,.,16.9%,12.5%,.,24.8%
O=C1c2ccccc2NC(c2cccc([N+](=O)[O-])c2)N1CCc1ccccc1 (stereo not given),73.8*,-13.6%,?,44.0*,?
CN(C)CCN(C(=O)c1cccc(N2C(=O)CCC2=O)c1)c1nc2ccc(Br)cc2s1,35.2,1.1%,6.9%,13.0*,-10.8%
COc1cc(/C=N/NC(=O)c2cccc([N+](=O)[O-])c2)ccc1OC(=O)c1ccco1,40.2*,9.5%,3.5%,7.2,2.0%[46.1 µM]
Cc1ccc(C2NC(=O)NC3=C2CCc2ccccc23)cc1 (stereo not given),70.6*,2.2%,7.0%,57.2*,-1.3%
Cc1ccc(NC(=O)c2cncc(Br)c2)c([N+](=O)[O-])c1,77.4*,-6.4%,?,11.3*,?
CCOc1ccc(NC2=C(Cl)C(=O)N(Cc3ccccc3)C2=O)cc1,-8.9,?,-12.5%,-1.8,-36.1%
COc1cccc(NC(=O)/C=C/c2ccc([N+](=O)[O-])cc2)c1,47.0*,?,-23.4%,39.2*,?
COc1cccc(CNC(=O)CCCN2C(=O)C(c3ccccc3)Oc3cccnc32)c1OC (stereo not given),-9.3,-7.9%,.,28.9,.
Cc1cc2nc(C3CCCN(C(=S)Nc4ccccc4)C3)[nH]c2cc1C (stereo not given),58.7,-1.5%,?,34.8*,-4.5%
CC(=O)c1cccc(OCc2cc(C(=O)N3C[C@@H](C)O[C@@H](C)C3)no2)c1,75.1*,1.4%,?,40.7*,?
NC(=O)c1cnn(-c2cc(Oc3ccccc3)ncn2)c1N,58.9,13.5%,?,47.0*,?
CO[C@H]1O[C@H](C)[C@@H](O)C[C@H]1NC(=O)OCc1ccccc1,-8.3,-3.8%,8.1%[46.1 µM],3.6,5.4%[46.1 µM]
O=C(CN1CCCC1)Nc1ccc(OC(F)(F)F)cc1,.,-17.6%,-7.4%,19.6*,9.4%
Cc1cc(NCc2ccccn2)n2ncc(-c3ccccc3)c2n1,69.8*,98.3%,?,43.9*,?
Cc1nc(SCC(=O)Nc2nsc(-c3ccc(C(C)(C)C)cc3)n2)c2c3c(sc2n1)CCCC3,.,.,-0.5%[46.1 µM],.,5.5%[46.1 µM]
COc1ccc(C)c2sc(N(CCCN(C)C)C(=O)c3ccc4c(c3)OCCO4)nc12,.,-1.4%,10µM*,.,?
COc1cc(/C=N/Nc2ccc(Cl)cc2)ccc1OC(=O)c1cccs1,14.2,-7.7%,11.2%,16.1*,2.7%
Cc1nc(-c2ccc(C(=O)O)cc2)cs1,15.3,-5.1%,3.0%,1.2,17.8%
CC(=O)Nc1ccc(NC(=O)C2Cc3ccccc3N2C(=O)c2ccccc2)cc1 (stereo not given),.,.,2.6%[46.1 µM],.,.
Cc1cccc(NC(=O)c2sc3nc(-c4ccc(F)cc4)cn3c2C)n1,35.4,-11.2%,1.6%,51.3,?
Cc1cccc(N2C(=O)N3[C@H]4c5ccccc5OC[C@@H]4[C@@H](c4ccccc4)[C@@]3(C)C2=O)c1,.,-6.8%,.,.,.
S=c1[nH]nc(Cc2ccc(Cl)cc2)n1-c1ccc2c(c1)OCCO2,-3.1,76.3%,.,-2.9,.
